Measurements reported in PubChem BioAssay AID2669 (National Center for Advancing Translational Sciences (NCATS), 2010).
Results filed as inconclusive are left out. Where a call stands in place of a potency, no number is given. Active and inactive are the calls of the source. Calls come from the whole dose curve; as a rule, active = well fitted inhibition curve with a large enough effect; inconclusive = small, poorly fitted or top-dose-only effect, or effect the other way; inactive = flat fitted curve, though single readings scatter.

Assay: qHTS Assay Multiplex Screening to Identify Dual Action Probes in a Cell Model of Huntington: Cytoprotection (Protease relase)
Conditions: PC12 HttQ103 cells, Cytotox-Glo protease release, 40 h; series mostly up to 46.1 µM
From the text: NIH Chemical Genomics Center [NCGC]
NIH Molecular Libraries Probe Production centers Network [MLPCN]
Assay Submitter (PI): Wei Zheng
Huntington's disease is a neurodegenerative disorder caused by a trinucleotide repeat expansion in Exon 1 of the Huntingtin gene. The CAG trinucleotide encodes glutamine and polyglutamine expansions cause cell death in selective areas of the brain. Huntington polyglutamine repeats have the tendency to form aggregates which are observable in later stages of the disease. The exact nature of the aggregates, whether toxic, protective, or insignificant, is unclear.
A stable PC12 cell line containing a gene fusion of Exon 1 of the Huntingtin gene linked to GFP under the control of the inducible ecdysone promoter were used as the cell-based model of Huntington Disease for high throughput screening. Exon 1 of the Huntingtin gene contained an expansion of 103 polyglutamines (Q103) which, when expressed, caused cell death and distinct, bright GFP aggregates. The amount of cell death and the size and intensity of GFP aggregates increased over time and induction level. In the primary screen, cell death were quantified with a measurement of ATP content in the cells. A maximal 40-50% of cell death was observed when the Huntington gene was induced in this cell line.
We optimized this assay in a homogeneous 1536 well format. A quantitative high throughput screen (qHTS) was conducted on the PC12 cells which were induced to express the toxic fusion construct. Small molecules which prevented cell death were considered hits, and were further studied. The present assay is an alternate assay for cytoprotection using Promega's Cytotox-Glo reagent.
PC12 cells stably containing a construct with an ecdysone inducible promoter expressing GFP fused to the exon 1 of HTTQ103 (Huntington protein which containing a 103 ployglutamine expansion) were used.
NCGC Assay Protocol Summary:
Sequence, Parameter, Description
1, Reagent, 5 uL 1500 cells/well 1536 TC treated White clear bottom plate
2, Compound, 23 nL Tebufenozide inducer (100 nM final) to all columns
3, Compound, 23 nL 40 uM to 0.5 nM Libraries
5, Reagent, 2 ul Promega's Cytotox-Glo assay reagent
6, Detector, 4 sec integration with a Viewlux Luminescent
Media consisted of phenol red free DMEM + 5% equine serum (Hyclone # SH30072.03 ), 5% supplemented Bovine Calf Serum (Hyclone # SH30074.03 ), 1x pen/strep, no G418

SMILES	Potency
C[C@H]1CC[C@@]2(NC1)O[C@@H]1C[C@H]3[C@@H]4CC=C5C[C@@H](O)CC[C@]5(C)[C@@H]4CC[C@]3(C)[C@@H]1[C@@H]2C	inactive
CC[C@]1(C2=NCCN2)Cc2ccccc2O1	inactive
O=C1C=C2C=C[C@H]3C[C@@]2(O1)[C@H]1CCCCN31	794 nM (active)
Oc1cc(Cl)ccc1Oc1ccc(Cl)cc1Cl	inactive
C[C@@]1(CO)[C@H](O)CC[C@@]2(C)[C@H]1CC[C@H]1C[C@@H]3C[C@@]12CC[C@]3(O)CO	inactive
NC(=O)c1sc2nc3c(c(-c4cccs4)c2c1N)CCCC3	inactive
CCC(C)C(=O)OC1C(O)C2C(CN3CC(C)CCC3[C@]2(C)O)C2C[C@]34O[C@@]5(O)C(OC(=O)C(C)(O)CC)CCC3(C)C5C(OC(C)=O)C(OC(C)=O)C4[C@@]21O (some centres not stated)	inactive
